This is a sample that favours compounds with a hit; in the whole collection about 3.9% have one here.
PLC-gamma1 inh = PLC-gamma1 enzyme inhibitors, primary screen, biochemical, fluorescence, purified enzyme; 1-phosphatidylinositol 4,5-bisphosphate phosphodiesterase gamma-1 (Homo sapiens), P19174; fluorogenic substrate; inhibition, % at 12.2 µM; 370,000 compounds, 0.84% hits; AID 720700, 2013; in the data active = inhibition above about 9.5%
PLC-beta3 inh = human PLC-beta3 inhibitors, primary screen, biochemical, fluorescence | inhibition, % at 12.2 µM | 1-phosphatidylinositol 4,5-bisphosphate phosphodiesterase beta-3 (Homo sapiens), Q01970 | Purified PLC-beta3, fluorogenic substrate | 370,000 compounds, 0.18% hits; in the data active = inhibition above about 11%
AHR act = AHR activators, primary screen, cell-based, luminescence, luciferase reporter, human. AID 2796, 2010. 320,000 compounds, 2.5% hits. Aryl hydrocarbon receptor (Homo sapiens), P35869. AHR-responsive luciferase reporter cells. activation, % at 5 µM; in the data active = activation above about 47%
HIF activator = HIF pathway transcriptional activators, primary screen, cell-based, U2OS HRE-luciferase, luminescence; AID 1910, 2009; activation, % at 7.5 µM (by protocol); 300,000 compounds, 0.32% hits; U2OS HRE-luciferase reporter; normalized: DMSO 0%, desferrioxamine 100%;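 active = mean activation of at least 10% of the iron chelator positive control signal, with at least half of replicates also reaching 10%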
CR mimetic SO = reduction of superoxide in aged yeast, primary screen, HTS; superoxide response (% of plate mean), % at 10 µM; S. cerevisiae aged cells, superoxide DHE fluorescence; active compounds read low; 330,000 compounds, 0.18% hits; AID 2690, 2010;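 active = superoxide response under a set limit, about three screen SD below normal, cut at about 65% in these data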;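 also: yeast aged for seven days with compound at 30 °C before DHE staining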
HGIII-sPLA2 inh = human group III sPLA2 inhibitors, primary screen, biochemical, QFRET, BODIPY PC-A2 liposome substrate. Group 3 secretory phospholipase A2 (Homo sapiens), Q9NZ20. QFRET BODIPY PC-A2 liposome hydrolysis, fluorescence. inhibition, % at 12.2 µM. 370,000 compounds, 0.56% hits;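 active = inhibition above mean plus 3 SD of compounds lying within the high and low control bounds, cut at about 19% in these data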
AHR act cf = AHR activators, confirmation, cell-based, luminescence, luciferase reporter, human. activation, % at 9 µM. human cells, AHR-responsive luciferase reporter. 2,300 compounds, 87% hits. AID 2845, 2010. shares compounds with AHR act; in the data active = activation above about 49%;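 also: HepG2 hepatoma cells carrying a DRE-driven firefly luciferase reporter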
PXR counter = human PXR activators, counter-screen for AHR activator project, cell-based, luciferase luminescence; shares compounds with AHR act; activation, % at 11.6 µM; AID 434939, 2010; 2,300 compounds, 88% hits; cell-based PXR reporter; in the data active = activation above about 11%;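 also: human hepatoma DPX-2 cells expressing full-length human PXR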
Numbers stand for hits.

COc1cc(/C=N\NC(=O)c2ccc(Cl)cc2)ccc1Oc1ccc([N+](=O)[O-])cn1 was read as PLC-gamma1 inh inactive, PLC-beta3 inh inactive, AHR act inactive, HIF activator inactive, CR mimetic SO inactive and HGIII-sPLA2 inh inactive.
Screening O=c1c2ccccc2[nH]c(=S)n1CCC1=CCCCC1 returned PLC-gamma1 inh inactive, PLC-beta3 inh inactive, AHR act 112.9, HIF activator inactive, CR mimetic SO inactive, HGIII-sPLA2 inh inactive, AHR act cf 124.8 and PXR counter 24.4.
`Cc1noc(C)c1COc1ccccc1C(=O)NNC(=O)c1ccccc1F` gave PLC-gamma1 inh inactive, PLC-beta3 inh inactive, AHR act 91.8, CR mimetic SO inactive, HGIII-sPLA2 inh inactive, AHR act cf 116.8 and PXR counter 72.6.
Screening Brc1ccc(-c2noc(-c3ccccn3)n2)o1 returned PLC-gamma1 inh inactive, PLC-beta3 inh inactive, AHR act 101.4, HIF activator inactive, CR mimetic SO inactive, HGIII-sPLA2 inh inactive, AHR act cf 71.2 and PXR counter 25.0.
`CSCc1c(C(=O)Nc2ccc(N3CCOCC3)cc2)oc2ccccc12` gave PLC-gamma1 inh inactive, PLC-beta3 inh inactive, AHR act 86.5, HIF activator inactive, CR mimetic SO inactive, HGIII-sPLA2 inh inactive, AHR act cf 95.5 and PXR counter 12.7.
`Cc1cccc(N2CCN(C(=O)C3CCC(CNS(=O)(=O)c4cccs4)CC3)CC2)c1C` (stereo not given) gave PLC-gamma1 inh inactive, PLC-beta3 inh inactive, AHR act inactive, HIF activator inactive, CR mimetic SO inactive and HGIII-sPLA2 inh inactive.
Nc1ccc(Br)c2c1C(=O)c1ccccc1C2=O was read as AHR act 95, HIF activator inactive, CR mimetic SO inactive, AHR act cf 58 and PXR counter 16.
Cc1cc(C(=O)COC(=O)c2cc(Cl)c(O)c(Cl)c2)c(C)n1C was read as PLC-gamma1 inh inactive, PLC-beta3 inh inactive, AHR act inactive, CR mimetic SO inactive and HGIII-sPLA2 inh inactive.
CC1S/C(=C(\C#N)C(N)=O)N(c2ccc(F)cc2)C1=O (stereo not given) was read as PLC-gamma1 inh inactive, PLC-beta3 inh inactive, AHR act 97, HIF activator inactive, CR mimetic SO inactive, HGIII-sPLA2 inh inactive, AHR act cf 122 and PXR counter 15.
`COc1ccc(NC(=O)c2ccc(C)cc2)c(OC)c1` gave PLC-gamma1 inh inactive, PLC-beta3 inh inactive, AHR act 119.8, HIF activator inactive, CR mimetic SO inactive, HGIII-sPLA2 inh inactive and AHR act cf 96.1.
CC(C)(C)C(=O)N1CCC2CC1c1cc(-c3ccc4c(c3)OCO4)ccc12 (stereo not given) was read as PLC-gamma1 inh inactive, PLC-beta3 inh inactive and HGIII-sPLA2 inh inactive.
Screening O=C(c1ccccc1)c1ccc(C(=O)N2CCN(c3ccccc3O)CC2)cc1 returned PLC-gamma1 inh inactive, PLC-beta3 inh inactive and HGIII-sPLA2 inh inactive.
For CCC(=O)Nc1cccc(-c2csc(-c3ccccc3)n2)c1 the results were PLC-gamma1 inh inactive, PLC-beta3 inh inactive, AHR act 105, HIF activator inactive, CR mimetic SO inactive, HGIII-sPLA2 inh inactive, AHR act cf 85 and PXR counter 21.
NNC(=O)c1cc(-c2cccs2)nc2ccccc12 was read as PLC-gamma1 inh inactive, PLC-beta3 inh inactive, AHR act inactive, HIF activator inactive, CR mimetic SO inactive and HGIII-sPLA2 inh inactive.
`O=[N+]([O-])c1ccccc1-c1nc(-c2ccc(Br)o2)no1` gave PLC-gamma1 inh inactive, PLC-beta3 inh inactive, AHR act 112.1, HIF activator inactive, CR mimetic SO inactive, HGIII-sPLA2 inh inactive, AHR act cf 109.2 and PXR counter 47.1.
`CCN(CC)Cc1c(C(=O)N/N=C/c2cccc(OCc3cccc(Cl)c3)c2)nnn1-c1nonc1N` gave PLC-gamma1 inh inactive, PLC-beta3 inh inactive, AHR act inactive, HIF activator inactive, CR mimetic SO inactive and HGIII-sPLA2 inh inactive.
O=C(Nc1nc2c(s1)CCc1ccccc1-2)c1cccs1 was read as PLC-gamma1 inh inactive, PLC-beta3 inh inactive, AHR act 85, HIF activator inactive, CR mimetic SO inactive, HGIII-sPLA2 inh inactive, AHR act cf 158 and PXR counter 20.
Screening N#C/C(=C(\O)c1cc(Cl)sc1Cl)c1nc2ccccc2[nH]1 returned PLC-gamma1 inh inactive, PLC-beta3 inh inactive, AHR act 89, HIF activator inactive, CR mimetic SO inactive, HGIII-sPLA2 inh inactive, AHR act cf 161 and PXR counter 13.
C=CC[C@H](CC(=O)N[C@H](CO)Cc1ccccc1)C(=O)N[C@@H](COC(=O)[C@H](CC=C)CC(=O)OC(C)(C)C)Cc1c[nH]c2ccccc12 was read as PLC-gamma1 inh inactive, PLC-beta3 inh inactive, AHR act inactive, CR mimetic SO inactive and HGIII-sPLA2 inh inactive.
Screening CC(C)N(C)Cc1nnnn1CC(=O)N(C)Cc1cccc(Cl)c1 returned PLC-gamma1 inh inactive, PLC-beta3 inh inactive, AHR act inactive, HIF activator inactive, CR mimetic SO inactive and HGIII-sPLA2 inh inactive.
`COC(=O)C1CCN(c2ccc(C(N)=O)cc2[N+](=O)[O-])CC1` gave PLC-gamma1 inh inactive, PLC-beta3 inh inactive, AHR act inactive, HIF activator inactive, CR mimetic SO inactive and HGIII-sPLA2 inh inactive.
Screening O=c1c2ccccc2cnn1-c1ccc(Br)cc1 returned PLC-gamma1 inh inactive, PLC-beta3 inh inactive, AHR act 136, HIF activator inactive, CR mimetic SO inactive, HGIII-sPLA2 inh inactive, AHR act cf 109 and PXR counter 38.
CCCCNC(=S)N(C)/N=C/c1ccc2c(c1)OCO2 was read as PLC-gamma1 inh inactive, PLC-beta3 inh inactive, AHR act 159, HIF activator inactive, CR mimetic SO inactive, HGIII-sPLA2 inh inactive, AHR act cf 68 and PXR counter 26.
NC(=O)c1nc(C(=O)N2CCN(c3ccccc3)CC2)c2ccccc2n1 was read as PLC-gamma1 inh inactive, PLC-beta3 inh inactive, AHR act inactive, CR mimetic SO inactive and HGIII-sPLA2 inh inactive.
COC1=CC(=O)OC(c2ccccc2C(F)(F)F)C1 (stereo not given) was read as PLC-gamma1 inh inactive, PLC-beta3 inh inactive and HGIII-sPLA2 inh inactive.
`CN(C(=O)/C=C/c1ccc2c(c1)OCO2)c1ccccc1` gave PLC-gamma1 inh inactive, PLC-beta3 inh inactive, AHR act 96.7, HIF activator inactive, CR mimetic SO inactive, HGIII-sPLA2 inh inactive, AHR act cf 79.4 and PXR counter 113.5.
